About 83,000 compounds went through this panel and 20% of them were active in at least one assay; those are over-represented in the sample as a whole.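 Step 1: grow cells in 96-well plates. Step 2: add test compound at a single concentration. Step 3: incubate 48 h. Step 4: record percent growth.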 A number with no mark means an inactive call. Calls of active or inactive are those of the source. Rule for the calls: active = growth percent below 10; inactive = the rest.
Columns and labels:
Experiment in all cases: NCI-60 one-dose screen, 48 h (100 = growth as untreated, 0 = no growth, -100 = all killed)
Settings in all cases: 10 µM unless noted
[1] = system: SR leukemia
[2] = system: RPMI-8226 leukemia
[3] = system: OVCAR-8 ovarian
[4] = system: OVCAR-5 ovarian
[5] = system: OVCAR-4 ovarian
[6] = system: SK-OV-3 ovarian
[7] = system: IGROV1 ovarian
[8] = system: OVCAR-3 ovarian
[9] = system: HS 578T breast
[10] = system: NCI/ADR-RES ovarian
[11] = system: T-47D breast
[12] = system: BT-549 breast
[13] = system: MDA-MB-435 melanoma
[14] = system: SW-620 colon
[15] = system: MCF7 breast
[16] = system: HCT-116 colon
[17] = system: HCC-2998 colon
[18] = system: KM12 colon

SMILES	growth [1]	growth [2]	growth [3]	growth [4]	growth [5]	growth [6]	growth [7]	growth [8]	growth [9]	growth [10]	growth [11]	growth [12]	growth [13]	growth [14]	growth [15]	growth [16]	growth [17]	growth [18]
CC/C=C\C[C@H](F)C/C=C1/C(=O)C=C[C@@H]1C/C=C\CCCC(=O)OC	-25.8% (active)	-10.4% (active)	-15.4% (active)	68.2%	24.2%	50.3%	10.6%	-13.2% (active)	45.2%	14.2%	4.66% (active)	-2.64% (active)	0.0777% (active)	14.3%	11.6%	-54.6% (active)	9.38% (active)	-27.7% (active)
CCOC(=O)C(C#N)C1CCCCC1 (stereo not drawn)	84.3%	99.1%	103%	99.8%	118%	109%	101%	96.9%	122%	98.5%	91.1%	90.1%	97.6%	106%	123%	99.4%	102%	107%
CCC(C)[C@@H]1NC(=O)[C@@H]2CCCN2C(=O)[C@H](Cc2ccccc2)NC(=O)[C@@H]2CCCN2C(=O)[C@H](Cc2ccccc2)NC(=O)[C@@H]2CCCN2C(=O)[C@H](Cc2ccccc2)NC1=O (stereo partly drawn)	83.7%	85.7%	113%	105%	106%	103%	120%	126%	106%	112%	98.9%	109%	112%	105%	87.5%	113%	106%	121%
O=C1/C(=C/c2ccc(F)cc2)CN(C(=O)CCN2CCC(=NO)CC2)C/C1=C\c1ccc(F)cc1	4.41% (active)	-37.6% (active)	5.09% (active)	-53.9% (active)	-18.7% (active)	-0.984% (active)	-29.2% (active)	-60% (active)	11.4%	12.5%	-18.9% (active)	-26.6% (active)	-49.9% (active)	-56.5% (active)	-48.6% (active)	-65.6% (active)	-83.3% (active)	-77.2% (active)
Cc1cc(Nc2nc(-c3cccnc3)nc3ccccc23)n[nH]1	15.5%	98.8%	80.6%	65.9%	60.8%	21.9%	28.9%	59%	5.1% (active)	69.3%	27.2%	47.2%	56.2%	47%	23%	30.9%	69.7%	19.1%
CC1=NNC(=O)C1C (stereo not drawn)	121%	73.1%	83.3%	122%	128%	101%	106%	109%	90.8%	105%	104%	284%	104%	98%	104%	84.2%	103%	102%
O=C1c2cccnc2C(=O)c2c1c(C(=O)OCCN1CCCCC1)c1ccccn21	-23.9% (active)	-29.9% (active)	-58.2% (active)	-27.8% (active)	0.138% (active)	-36.8% (active)	-16.7% (active)	-2.68% (active)	-0.578% (active)	-25.5% (active)	4.01% (active)	20.1%	-5.97% (active)	-13.6% (active)	-43.3% (active)	-8.36% (active)	-46.6% (active)	8.77% (active)
COc1nc2c(cc1S(=O)(=O)c1ccccc1)CCc1c-2cnn1-c1ccc(Cl)cc1	80.7%	93.3%	104%	85.5%	90.4%	95.5%	100%	111%	82%	89.9%	83.2%	109%	90.8%	93.1%	95.2%	88.1%	92.9%	109%
O=c1c(/C=C/c2ccco2)nnc(SCCN2CCOCC2)n1/N=C/c1ccc([N+](=O)[O-])cc1	33.6%	67%	94%	103%	97.2%	95%	82.8%	108%	96.9%	101%	68.2%	94.6%	97.4%	104%	31%	95%	93.1%	92%
CN1CCCCC1CCN1c2ccccc2Sc2ccc(Cl)cc21 (stereo not drawn)	-22.5% (active)	56.5%	63%	91.8%	57.1%	59.1%	45.5%	81.6%	72.5%	72.9%	71.1%	73.8%	27%	73.4%	21.6%	30.6%	61.1%	60%
O=c1ccc2cc3ccccc3cc2[nH]1	82.1%	87.4%	105%	82%	95.1%	102%	98.2%	87.4%	50.9%	93%	96.9%	108%	92.3%	97.4%	96.6%	99.2%	83.3%	101%
O=C(O)c1cccc2c1-c1ccccc1C2=O	94.2%	124%	103%	92.2%	105%	103%	85%	102%	97.7%	100%	93.1%	85.8%	97.7%	95.7%	92.3%	92.6%	99%	97.9%
COc1cc(OC)c(/C=C/S(=O)(=O)Cc2ccc(OC)c(N)n2)c(OC)c1	0.349% (active)	33.1%	11%	50.5%	42.1%	5.23% (active)	26.4%	-27.7% (active)	43.8%	10.2%	44.8%	8.17% (active)	2.24% (active)	25.5%	12.9%	2.03% (active)	18.8%	12.9%
O=C(CN1CCOCC1)Nc1ccc(Cn2nnc3c2C(=O)c2nnn(Cc4ccc(NC(=O)CN5CCOCC5)cc4)c2C3=O)cc1	-21.3% (active)	-18.9% (active)	-58.3% (active)	-21.9% (active)	-93.4% (active)	0.088% (active)	-41.4% (active)	-19% (active)	11.6%	103%	-26.5% (active)	-95.6% (active)	-77.1% (active)	4.23% (active)	-62% (active)	-75.1% (active)	-42% (active)	6.44% (active)
Cn1c2c(Cl)c(Cl)ccc2c2ccn3c(=O)c4ccccc4nc3c21	75.9%	98.8%	95.5%	96.8%	92.1%	88.9%	54.4%	113%	103%	99.4%	85%	86.4%	98.3%	99.1%	96.2%	90%	100%	103%
O=C(O)c1cccnc1Br	89.4%	112%	106%	101%	102%	94.4%	98.1%	104%	110%	99.3%	85.4%	110%	102%	110%	96.8%	98.1%	98.5%	113%

— PubChem BioAssay (NCI)
